Reference: PubChem BioAssay (NCATS)
Where “and” joins values, the source holds several entries; their conditions need not be identical. Equal values may be shown once. Records with an inconclusive call do not appear. Calls of active or inactive are those of the source. Unless noted, the call rests on the fitted dose curve; in most records, active means well fitted curve in the direction sought with a large enough effect; inconclusive means small, poorly fitted or top-dose-only effect, or another doubt; inactive means no such curve, though single readings can be large; an effect the other way counts as inactive or inconclusive.

Columns and labels:
[1] = target: Peptidyl-prolyl cis-trans isomerase NIMA-interacting 1 (Homo sapiens) (UniProt Q13526); assay: qHTS Validation Assay to Find Inhibitors of Pin1 (AID 504536; active means well fitted inhibition curve with a large enough effect in the polarisation, with a control signal flat, not every such curve was filed as active; the % refers to the polarisation;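 further: 0% = full Pin1 enzyme wells and -100% = no-enzyme wells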)
Peptidyl-prolyl cis-trans isomerase NIMA-interacting 1 (Homo sapiens), sequence (Q13526 whole entry, looked up): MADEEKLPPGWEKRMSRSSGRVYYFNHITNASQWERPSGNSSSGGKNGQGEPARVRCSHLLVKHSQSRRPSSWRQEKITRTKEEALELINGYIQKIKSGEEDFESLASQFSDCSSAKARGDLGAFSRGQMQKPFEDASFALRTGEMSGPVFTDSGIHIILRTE
Outline: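 Fluorescence polarization competition: compounds (titration) displace HiFluor-488-labeled Pin1-1b peptide from Pin1 (0.3 uM final) in pH 7.5 HEPES buffer with DTT, 10 min at room temperature; %Activity normalized to no-enzyme wells, curves fitted.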

[2] = target: Phosphoglycerate kinase, glycosomal (Trypanosoma brucei brucei) (UniProt P07378); assay: qHTS Validation Assay to Find Inhibitors of Phosphoglycerate Kinase (AID 504547);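 further: control wells lack PGK and mark full inhibition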
Phosphoglycerate kinase, glycosomal (Trypanosoma brucei brucei), sequence (P07378 whole entry, looked up): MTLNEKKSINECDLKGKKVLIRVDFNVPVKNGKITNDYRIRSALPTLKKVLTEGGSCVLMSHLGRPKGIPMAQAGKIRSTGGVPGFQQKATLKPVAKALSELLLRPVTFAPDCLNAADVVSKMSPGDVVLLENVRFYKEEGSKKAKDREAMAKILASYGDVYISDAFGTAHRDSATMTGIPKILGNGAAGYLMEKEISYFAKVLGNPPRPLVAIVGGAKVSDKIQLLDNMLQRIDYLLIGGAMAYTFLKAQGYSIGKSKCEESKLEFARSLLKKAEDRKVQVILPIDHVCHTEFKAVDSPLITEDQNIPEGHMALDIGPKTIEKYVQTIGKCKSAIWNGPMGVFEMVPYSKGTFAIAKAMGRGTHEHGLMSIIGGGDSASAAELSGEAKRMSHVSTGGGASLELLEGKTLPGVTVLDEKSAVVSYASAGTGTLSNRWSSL
Outline: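 Inhibition of the enzyme is judged by a Kinase-Glo Plus luminescent signal following a one-hour incubation at room temperature. Because 1,3-BPG is unstable, it is made in situ by GAPDH at 100nM final; no-PGK wells define the baseline.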

[3] = target: phosphoglycerate mutase (Leishmania major) (UniProt Q4Q090); assay: qHTS Validation Assay to Find Inhibitors of Phosphoglycerate Mutase (AID 504548); further: series mostly up to about 58 µM; on the % scale 0 is the no-effect control and ±100 the full control effect
phosphoglycerate mutase (Leishmania major), sequence (Q4Q090 1-553): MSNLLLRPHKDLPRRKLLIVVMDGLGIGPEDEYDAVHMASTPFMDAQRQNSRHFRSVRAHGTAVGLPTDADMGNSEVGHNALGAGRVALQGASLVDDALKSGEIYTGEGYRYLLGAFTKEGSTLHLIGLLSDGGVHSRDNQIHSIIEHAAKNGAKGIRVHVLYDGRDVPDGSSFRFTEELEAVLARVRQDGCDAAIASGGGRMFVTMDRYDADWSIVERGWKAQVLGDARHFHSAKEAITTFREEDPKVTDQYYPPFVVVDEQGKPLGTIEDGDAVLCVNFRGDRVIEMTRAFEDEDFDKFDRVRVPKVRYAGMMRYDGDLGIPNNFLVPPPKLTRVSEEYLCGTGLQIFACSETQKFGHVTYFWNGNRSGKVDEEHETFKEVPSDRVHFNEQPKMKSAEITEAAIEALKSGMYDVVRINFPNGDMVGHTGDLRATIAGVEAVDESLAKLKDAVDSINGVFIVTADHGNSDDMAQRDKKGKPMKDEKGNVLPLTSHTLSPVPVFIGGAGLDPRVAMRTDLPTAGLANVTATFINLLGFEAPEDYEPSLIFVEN
Outline: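 Luminescent end-point read-out via Kinase-GloPlus after a 10-minute development. Reaction: 1.25nM Leishmania major PGAM with substrate and compound, 45 minutes at room temperature in TEA buffer (pH 7.6) with MgCl2 and Tween-20.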

[4] = target: Ubiquitin carboxyl-terminal hydrolase 1 (Homo sapiens) (UniProt O94782); assay: Inhibitors of USP1/UAF1: Pilot qHTS (AID 504865);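 further: rhodamine fluorescence freed from ubiquitin-rhodamine substrate followed over time; top concentration of the series differs between compounds; on the % scale 0 is the no-effect control and ±100 the full control effect; nearly all actives have a fitted effect of over 35% in size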
Outline: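 USP1/UAF1 complex (1nM) preincubated with compound 15 min at room temperature, then Ub-Rho substrate (150nM final) added. Fluorescence read kinetically at 480/540 nm, 6 reads every 60 seconds. Buffer: 50mM HEPES pH 7.8, 0.5mM EDTA, 0.1 mg/ml BSA, 1mM TCEP, 0.01% Tween-20.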

[5] = qHTS for Inhibitors of ATXN expression: Validation of Cytotoxic Assay (AID 588349); further: on the % scale 0 is the no-effect control and ±100 the full control effect
Outline: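 Read-out: ATP-based luminescence (CellTiter Glo) reflecting viability of HEK293 cells after 72 hr incubation at 37 degrees C with a concentration series of each compound.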

[6] = qHTS for Inhibitors of ATXN expression: Validation (AID 588378); further: nearly all actives have a fitted effect of over 75% in size; further: potency means the concentration at half of the fitted maximal effect
Outline: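 Luminescence from an ATXN2-FFLuc reporter in HEK293 cells served as read-out after 24 h compound treatment at 37 degrees C; CellTiter-Fluor fluorescence was recorded first to assess viability.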

[7] = target: DNA dC->dU-editing enzyme APOBEC-3G (Homo sapiens) (UniProt Q9HC16); assay: qHTS for inhibitors of Vif-A3G interactions: Validation (AID 588379); further: 0% is about no effect
DNA dC->dU-editing enzyme APOBEC-3G (Homo sapiens), sequence (Q9HC16 whole entry, looked up): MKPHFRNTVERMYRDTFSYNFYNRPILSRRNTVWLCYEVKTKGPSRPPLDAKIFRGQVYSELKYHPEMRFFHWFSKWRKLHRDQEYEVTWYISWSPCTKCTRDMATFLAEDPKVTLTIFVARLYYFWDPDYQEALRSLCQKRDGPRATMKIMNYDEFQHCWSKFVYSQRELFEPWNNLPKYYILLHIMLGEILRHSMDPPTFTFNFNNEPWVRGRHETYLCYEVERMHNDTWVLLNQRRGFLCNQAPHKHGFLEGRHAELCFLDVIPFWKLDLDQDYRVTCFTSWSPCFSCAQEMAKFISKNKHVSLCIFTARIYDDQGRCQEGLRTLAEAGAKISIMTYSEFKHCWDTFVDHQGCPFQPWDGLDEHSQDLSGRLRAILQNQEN
Outline: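 HeLa cells stably expressing Vif and A3G-eYFP, 700 cells/well, incubated overnight at 37 deg C, then exposed to compound overnight at 37 deg C. Inhibition of Vif-mediated degradation read as increased yellow fluorescence (Ex 488/Em 500-530) by laser-scanning cytometry.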

[8] = target: Bile acid receptor (Homo sapiens) (UniProt Q96RI1); assay: qHTS assay for small molecule antagonists of farnesoid X receptor signaling (AID 588526; calls by dose curve; further: potency means the concentration at half of the fitted maximal effect)
Bile acid receptor (Homo sapiens), sequence (Q96RI1 whole entry, looked up): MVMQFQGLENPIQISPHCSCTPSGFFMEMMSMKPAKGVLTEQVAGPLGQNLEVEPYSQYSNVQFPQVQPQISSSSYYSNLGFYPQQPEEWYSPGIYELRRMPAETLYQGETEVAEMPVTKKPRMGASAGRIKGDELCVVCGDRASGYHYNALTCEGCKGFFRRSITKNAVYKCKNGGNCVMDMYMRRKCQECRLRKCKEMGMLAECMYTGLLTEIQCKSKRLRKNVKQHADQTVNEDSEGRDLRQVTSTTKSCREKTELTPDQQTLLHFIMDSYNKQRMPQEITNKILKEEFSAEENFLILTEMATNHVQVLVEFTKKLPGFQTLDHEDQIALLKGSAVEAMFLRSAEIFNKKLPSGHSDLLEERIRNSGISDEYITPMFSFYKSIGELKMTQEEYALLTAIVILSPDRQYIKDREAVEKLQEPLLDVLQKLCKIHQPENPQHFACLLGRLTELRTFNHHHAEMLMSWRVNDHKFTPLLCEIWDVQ
Outline: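 Beta-lactamase reporter antagonist mode: HEK293T FXR-UAS-bla cells, titrated compound, CDCA stimulation, 16 h 37 C, CCF4 dye 2 h RT. Data normalized to CDCA 50 uM and DMSO; Hill-fit IC50.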

[9] = target: Glucocorticoid receptor (Homo sapiens) (UniProt P04150); assay: qHTS assay for small molecule agonists of glucocorticoid receptor signaling (AID 588532; active means well fitted curve in the direction sought with a large enough effect in the signal ratio, with a control signal flat; the % refers to the signal ratio;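 further: 100% = dexamethasone at 0.1 µM and 0% = DMSO only wells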); conditions: HeLa MMTV-bla, beta-lactamase ratio, agonist, 18 h; stronger effect = higher value; percent of dexamethasone control, DMSO zero
Glucocorticoid receptor (Homo sapiens), sequence (P04150 whole entry, looked up): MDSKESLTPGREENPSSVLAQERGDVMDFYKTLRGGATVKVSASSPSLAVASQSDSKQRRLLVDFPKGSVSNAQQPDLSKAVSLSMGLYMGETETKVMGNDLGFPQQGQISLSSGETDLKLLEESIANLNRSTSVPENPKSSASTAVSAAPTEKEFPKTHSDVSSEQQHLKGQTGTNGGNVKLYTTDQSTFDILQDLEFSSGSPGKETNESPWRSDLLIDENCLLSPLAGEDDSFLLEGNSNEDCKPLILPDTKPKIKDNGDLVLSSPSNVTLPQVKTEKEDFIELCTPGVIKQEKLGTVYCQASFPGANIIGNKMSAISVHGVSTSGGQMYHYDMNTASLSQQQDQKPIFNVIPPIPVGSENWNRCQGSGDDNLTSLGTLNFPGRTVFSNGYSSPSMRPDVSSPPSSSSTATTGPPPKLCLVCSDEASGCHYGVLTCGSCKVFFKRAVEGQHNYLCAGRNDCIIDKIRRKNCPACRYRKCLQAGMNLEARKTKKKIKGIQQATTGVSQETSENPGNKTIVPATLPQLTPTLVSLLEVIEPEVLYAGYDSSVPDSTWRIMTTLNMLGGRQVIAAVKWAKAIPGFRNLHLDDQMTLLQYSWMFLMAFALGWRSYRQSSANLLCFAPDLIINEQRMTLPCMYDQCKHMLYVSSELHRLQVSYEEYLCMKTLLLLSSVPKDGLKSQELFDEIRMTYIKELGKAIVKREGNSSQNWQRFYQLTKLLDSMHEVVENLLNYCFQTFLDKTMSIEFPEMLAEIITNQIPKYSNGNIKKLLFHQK
Outline: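 Quantitative HTS using CellSensor MMTV-bla HeLa cells in charcoal/dextran-treated serum; compounds tested up to 92 uM. After 18 h at 37 C, CCF4 dye reported reporter induction.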

[10] = target: Glucocorticoid receptor (Homo sapiens) (UniProt P04150); assay: qHTS assay for small molecule antagonists of glucocorticoid receptor signaling (AID 588533; active means well fitted inhibition curve with a large enough effect in the signal ratio, with a control signal flat, not every such curve was filed as active; the % refers to the signal ratio;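 further: cells stimulated with 2 nM dexamethasone as agonist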; further: potency means the concentration at half of the fitted maximal effect)
Outline: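 Antagonist-mode qHTS: compound titrations added to GRE-bla HeLa cells, then dexamethasone 2 nM final; 18 h, 37 C. CCF4 FRET fluorescence normalized to dexamethasone and DMSO; IC50 from Hill fit.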

[11] = qHTS assay for small molecule antagonists of peroxisome proliferator-activated receptor delta signaling (AID 588535; active means well fitted inhibition curve with a large enough effect in the signal ratio, with a control signal flat, not every such curve was filed as active; the % refers to the signal ratio;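 on max response: cells co-treated with a PPAR-delta agonist as stimulator during compound exposure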); conditions: HEK293T PPARd-UAS-bla, beta-lactamase FRET ratio, 18 h; 460 nm channel
Outline: (§1)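 HEK293T PPAR-delta-UAS-bla cells, 4000/well, 2% charcoal/dextran FBS; 5 h 37 C; cpd titration; 18 h 37 C; CCF4 2 h RT; FI 460/530 nm; Hill fit → IC50, efficacy.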

[12] = target: Peroxisome proliferator-activated receptor delta (Homo sapiens) (UniProt Q03181); assay: as above
Peroxisome proliferator-activated receptor delta (Homo sapiens), sequence (Q03181 whole entry, looked up): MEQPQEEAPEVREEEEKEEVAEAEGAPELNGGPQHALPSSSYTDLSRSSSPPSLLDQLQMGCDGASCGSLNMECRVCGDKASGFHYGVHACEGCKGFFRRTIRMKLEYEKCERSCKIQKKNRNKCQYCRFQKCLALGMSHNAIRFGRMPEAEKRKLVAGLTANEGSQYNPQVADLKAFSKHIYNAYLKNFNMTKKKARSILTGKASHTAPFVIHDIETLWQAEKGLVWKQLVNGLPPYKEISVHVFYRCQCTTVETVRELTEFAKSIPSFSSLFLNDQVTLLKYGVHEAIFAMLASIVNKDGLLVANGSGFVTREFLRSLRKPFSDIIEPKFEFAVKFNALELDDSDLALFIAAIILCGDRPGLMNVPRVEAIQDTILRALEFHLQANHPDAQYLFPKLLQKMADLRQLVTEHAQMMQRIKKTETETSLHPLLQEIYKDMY
Outline: as §1

[13] = target: Peroxisome proliferator-activated receptor gamma (Homo sapiens) (UniProt P37231); assay: qHTS assay for small molecule agonists of peroxisome proliferator-activated receptor gamma signaling (AID 588536; active means well fitted curve in the direction sought with a large enough effect in the signal ratio, with a control signal flat, not every such curve was filed as active; the % refers to the signal ratio;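 further: 0% = DMSO basal wells and 100% = rosiglitazone at 2 µM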)
Peroxisome proliferator-activated receptor gamma (Homo sapiens), sequence (P37231 whole entry, looked up): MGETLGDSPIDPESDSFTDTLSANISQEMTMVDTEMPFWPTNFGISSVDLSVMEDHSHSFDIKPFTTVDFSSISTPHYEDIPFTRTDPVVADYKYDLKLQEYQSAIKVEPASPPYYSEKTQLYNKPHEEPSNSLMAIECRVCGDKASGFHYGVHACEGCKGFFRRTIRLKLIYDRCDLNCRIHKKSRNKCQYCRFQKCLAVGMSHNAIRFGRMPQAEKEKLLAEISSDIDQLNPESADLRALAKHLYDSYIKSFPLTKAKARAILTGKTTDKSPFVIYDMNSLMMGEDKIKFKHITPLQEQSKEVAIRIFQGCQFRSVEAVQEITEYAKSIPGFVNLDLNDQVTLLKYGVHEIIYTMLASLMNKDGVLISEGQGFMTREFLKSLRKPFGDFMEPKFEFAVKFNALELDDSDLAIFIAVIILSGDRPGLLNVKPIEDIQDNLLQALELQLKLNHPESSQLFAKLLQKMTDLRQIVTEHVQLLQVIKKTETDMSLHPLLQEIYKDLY
Outline: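 Test agents, titrated, stimulated HEK293 UAS-bla cells overnight (16 h, 37 C). Substrate CCF4 was then added for two hours at room temperature before fluorescence reading.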

[14] = target: Peroxisome proliferator-activated receptor gamma (Homo sapiens) (UniProt P37231); assay: qHTS assay for small molecule antagonists of peroxisome proliferator-activated receptor gamma signaling (AID 588537; active means well fitted inhibition curve with a large enough effect in the signal ratio, with a control signal flat, not every such curve was filed as active; the % refers to the signal ratio; further: potency means the concentration at half of the fitted maximal effect)
Outline: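 Antagonist mode, beta-lactamase reporter in HEK293; charcoal/dextran FBS 1%; 3000 cells/well, 37 C 6-6.5 h; cpd titration + rosiglitazone 50 nM final, 16 h 37 C; CCF4, 2 h RT; 460/530 nm; Hill fit → IC50, efficacy.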

[15] = target: Vitamin D3 receptor (Homo sapiens) (UniProt P11473); assay: qHTS assay for small molecule antagonists of vitamin D receptor signaling (AID 588541; calls by dose curve;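 further: receptor activated by calcitriol during compound treatment; series mostly up to about 77 µM; on the % scale 0 is the no-effect control and ±100 the full control effect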)
Vitamin D3 receptor (Homo sapiens), sequence (P11473 whole entry, looked up): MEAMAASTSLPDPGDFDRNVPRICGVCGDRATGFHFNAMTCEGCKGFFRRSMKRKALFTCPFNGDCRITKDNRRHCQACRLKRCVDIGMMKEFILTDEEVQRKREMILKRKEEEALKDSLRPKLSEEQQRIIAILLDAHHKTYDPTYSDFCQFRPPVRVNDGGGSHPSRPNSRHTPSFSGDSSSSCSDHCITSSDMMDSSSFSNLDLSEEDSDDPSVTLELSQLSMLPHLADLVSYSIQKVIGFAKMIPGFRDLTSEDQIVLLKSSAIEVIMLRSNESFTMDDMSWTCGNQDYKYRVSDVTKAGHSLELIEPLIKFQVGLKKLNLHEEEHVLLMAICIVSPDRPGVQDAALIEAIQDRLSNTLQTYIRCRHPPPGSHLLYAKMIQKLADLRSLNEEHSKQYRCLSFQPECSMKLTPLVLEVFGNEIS
Outline: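 Antagonist-mode beta-lactamase reporter assay: HEK293T VDR-UAS-bla cells were exposed to titrated compound alongside 1-alpha,25-dihydroxyvitamin D3 at 3 nM final for 16 h. Values were normalized to the 50 nM agonist control and DMSO basal, with IC50 and efficacy from Hill equation fits.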

[16] = target: Vitamin D3 receptor (Homo sapiens) (UniProt P11473); assay: qHTS assay for small molecule agonists of vitamin D receptor signaling (AID 588543; calls by dose curve;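 further: 0% = DMSO basal and 100% = reference agonist control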)
Outline: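 GeneBLAzer VDR-UAS-bla HEK293T cells in 2% charcoal-stripped FBS medium were dosed with compound titrations for 16 h at 37 °C; CCF4 β-lactamase readout (405 nm ex, 460/530 nm em). EC50 and efficacy from Hill fits, normalized to 50 nM calcitriol (100%) and DMSO (0%).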

[17] = target: Estrogen receptor (Homo sapiens) (UniProt P03372); assay: qHTS assay for small molecule antagonists of estrogen receptor alpha signaling (AID 588513; active means well fitted curve in the direction sought with a large enough effect in the signal ratio, with a control signal flat, not every such curve was filed as active; the % refers to the signal ratio; further: on the % scale 0 is the no-effect control and ±100 the full control effect)
Estrogen receptor (Homo sapiens), sequence (P03372 whole entry, looked up): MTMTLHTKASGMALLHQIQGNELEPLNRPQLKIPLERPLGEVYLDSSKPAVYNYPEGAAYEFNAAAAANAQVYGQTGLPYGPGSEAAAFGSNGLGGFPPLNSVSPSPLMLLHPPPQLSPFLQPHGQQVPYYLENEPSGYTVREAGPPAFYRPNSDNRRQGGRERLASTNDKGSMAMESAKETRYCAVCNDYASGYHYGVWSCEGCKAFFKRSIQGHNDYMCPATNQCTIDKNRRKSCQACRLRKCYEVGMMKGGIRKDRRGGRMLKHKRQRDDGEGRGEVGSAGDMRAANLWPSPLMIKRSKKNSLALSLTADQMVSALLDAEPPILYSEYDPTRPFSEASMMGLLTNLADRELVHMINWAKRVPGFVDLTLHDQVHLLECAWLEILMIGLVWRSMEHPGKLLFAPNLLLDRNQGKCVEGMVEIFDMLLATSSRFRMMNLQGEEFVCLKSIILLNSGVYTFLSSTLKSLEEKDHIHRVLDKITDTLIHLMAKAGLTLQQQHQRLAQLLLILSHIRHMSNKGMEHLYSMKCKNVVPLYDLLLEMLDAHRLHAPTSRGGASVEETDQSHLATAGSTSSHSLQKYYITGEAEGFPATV
Outline: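 ER-alpha-UAS-bla GripTite HEK 293 cells in medium with 2% charcoal/dextran-treated FBS were preincubated 4 h at 37 C, dosed with compound (1:2 titration), stimulated with 0.5nM 17-beta-estradiol for 18 h, then read by CCF4 beta-lactamase fluorescence.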

[18] = qHTS assay for small molecule agonists of retinoid X receptor alpha signaling (AID 588544); conditions: HEK293T RXRa-UAS-bla, beta-lactamase reporter, 18 h; 530 nm emission
[19] = target: Androgen receptor (Homo sapiens) (UniProt P10275); assay: qHTS assay for small molecule agonists of androgen receptor signaling (AID 588515; active means well fitted curve in the direction sought with a large enough effect in the signal ratio, with a control signal flat; the % refers to the signal ratio; further: on the % scale 0 is the no-effect control and ±100 the full control effect); conditions: AR-UAS-bla HEK293, beta-lactamase ratio, agonist 16 h; stronger effect = higher value
Outline: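 EC50 and efficacy came from Hill fits of titrations (up to 92 uM) normalized to 30 nM R1881 as 100% and DMSO as 0%. Compound exposure was 16 h at 37 C on AR-UAS-bla HEK293 cells, with a 405/460/530 nm CCF4 fluorescence read.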

CC12CC3CC(C)(C1)CC(N)(C3)C2
inactive: Potency [1] | Potency [2] | outcome [3] | Potency [4] | outcome [5] | Potency [6]

O=C1c2c(O)ccc(O)c2C(=O)c2c(NCCNCCO)ccc(NCCNCCO)c21
inactive: Potency [1]

CN1CCC(=C2c3ccccc3CC(=O)c3sccc32)CC1
inactive: Potency [1] | Potency [2] | outcome [3] | Potency [4] | outcome [5] | outcome [7]

Cn1cnc2c1c(=O)[nH]c(=O)n2C
inactive: Potency [1] | Potency [2] | outcome [3] | Potency [4] | outcome [5] | Potency [6] | outcome [7] | Potency [8] | activation [9] -4.06% | Potency [10] | outcome [12] | outcome [13] | Potency [14] | outcome [15] | outcome [16]
-1.33%: max response [11]

CC(C)C(=O)Nc1ccc([N+](=O)[O-])c(C(F)(F)F)c1
inactive: Potency [1] | Potency [2] | outcome [3] | Potency [4] | outcome [5] | outcome [17] | Potency [8] | outcome [13] | Potency [14]

O=c1c(-c2ccc(O)cc2)coc2cc(O)cc(O)c12
inactive: Potency [1] | Potency [2] | outcome [3] | Potency [4] | outcome [5] | Potency [6] | activation [9] -14.7% and -3.51% | outcome [15] | outcome [16]
active: Potency [8] 25.1 µM

NC(=O)OCC(COC(N)=O)c1ccccc1
inactive: Potency [1] | Potency [2] | outcome [3] | Potency [4] | outcome [5] | Potency [6] | outcome [7]

CCOC(=O)C(C)(C)Oc1ccc(Cl)cc1
inactive: Potency [1] | Potency [2] | outcome [3] | Potency [4] | outcome [5] | Potency [6] | outcome [17] | Potency [8] | activation [9] -5.3% | Potency [10] | outcome [12] | outcome [13] | Potency [14] | outcome [15] | outcome [16]
-15.2%: max response [11]
-9.24%: max response [18]

Nc1nnc(-c2cccc(Cl)c2Cl)c(N)n1
inactive: Potency [1] | Potency [2] | outcome [3] | Potency [4] | outcome [5] | Potency [6] | outcome [7]

Nc1ccn([C@H]2CC[C@@H](CO)O2)c(=O)n1
inactive: Potency [1] | Potency [2] | outcome [3] | Potency [4] | outcome [5] | Potency [6] | outcome [7] | outcome [17] | outcome [12] | outcome [13] | Potency [14]
-2.4% and 34.8%: max response [11]
-7.85% and -11%: max response [18]

CCC1(c2ccccc2)C(=O)NCNC1=O
-2.48% and -11.6%: max response [18]
inactive: Potency [1] | Potency [2] | outcome [3] | Potency [4] | outcome [5] | Potency [6] | outcome [7] | Potency [8] | activation [9] -1.52% and -4.43% | Potency [10] | outcome [13] | Potency [14] | outcome [15] | outcome [16]

O=C(c1ccc(OCCN2CCCCC2)cc1)c1c(-c2ccc(O)cc2)sc2cc(O)ccc12
inactive: Potency [1] | Potency [2] | outcome [3] | Potency [4] | outcome [16]
active: Potency [10] 39.8 µM | Potency [14] 39.8 µM

COc1ccc2c(c1)c(CC(=O)O)c(C)n2C(=O)c1ccc(Cl)cc1
inactive: Potency [1] | Potency [2] | outcome [3] | Potency [4] | outcome [5] | Potency [6] | outcome [7] | outcome [17] | activation [19] -9.17% | activation [9] -6.76% | Potency [10]

Fc1ccc([C@@H]2CCNC[C@H]2COc2ccc3c(c2)OCO3)cc1
inactive: Potency [1] | Potency [2] | outcome [3] | Potency [4]
active: Potency [6] 35.5 µM

Clc1ccc(C(c2ccccc2Cl)C(Cl)Cl)cc1 (centres undefined)
inactive: Potency [1] | Potency [2] | outcome [3] | Potency [4] | outcome [5] | Potency [6] | activation [9] -3.98% | outcome [12]
-16.9%: max response [11]

CN1CCN(C2=Nc3cc(Cl)ccc3Nc3ccccc32)CC1
inactive: Potency [1] | Potency [2] | outcome [3] | Potency [4] | outcome [7]

CC#C[C@]1(O)CC[C@H]2[C@@H]3CCC4=CC(=O)CCC4=C3[C@@H](c3ccc(N(C)C)cc3)C[C@@]21C
inactive: Potency [1] | Potency [2] | outcome [3] | Potency [4] | activation [9] -13.5%

O=C1N(c2ccccc2)c2ccccc2C1(Cc1ccncc1)Cc1ccncc1
inactive: Potency [1] | Potency [2] | outcome [3] | Potency [4] | outcome [5] | outcome [7]

Cc1cn([C@H]2C=C[C@@H](CO)O2)c(=O)[nH]c1=O
-12.5% and -2.44% and -13%: max response [18]
27.7% and 7.49%: max response [11]
inactive: Potency [1] | Potency [2] | outcome [3] | Potency [4] | outcome [5] | Potency [6] | Potency [8] | outcome [12] | outcome [13] | Potency [14] | outcome [15] | outcome [16]
